Compound activity as filed in PubChem.
Hits are enriched below; roughly 0.28% of the tested compounds scored in any of these assays.
hcGAS inh = blocks human cGAS activity; inhibition, % at 12.5 µM; Q8N884; AID 1259398; 290,000 tested, 0.081% active; recombinant h-cGAS, ATP depletion, Kinase-Glo luminescence
NPYLR7 ag = mosquito NPYLR7 agonism; HEK293T NPYLR7/Galpha15, GCaMP6s calcium fluorescence; activation, % at 10 µM; 270,000 tested, 0.15% active; AID 1259423; in the data active = activation above about 40%
mcGAS inh = mouse cGAS inhibition by luminescence. Q8C6L5. recombinant cGAS, Kinase-Glo ATP depletion luminescence. inhibition, % at 12.5 µM. 160,000 tested, 0.15% active. AID 1259399
Target sequence (Q8C6L5 whole entry, looked up): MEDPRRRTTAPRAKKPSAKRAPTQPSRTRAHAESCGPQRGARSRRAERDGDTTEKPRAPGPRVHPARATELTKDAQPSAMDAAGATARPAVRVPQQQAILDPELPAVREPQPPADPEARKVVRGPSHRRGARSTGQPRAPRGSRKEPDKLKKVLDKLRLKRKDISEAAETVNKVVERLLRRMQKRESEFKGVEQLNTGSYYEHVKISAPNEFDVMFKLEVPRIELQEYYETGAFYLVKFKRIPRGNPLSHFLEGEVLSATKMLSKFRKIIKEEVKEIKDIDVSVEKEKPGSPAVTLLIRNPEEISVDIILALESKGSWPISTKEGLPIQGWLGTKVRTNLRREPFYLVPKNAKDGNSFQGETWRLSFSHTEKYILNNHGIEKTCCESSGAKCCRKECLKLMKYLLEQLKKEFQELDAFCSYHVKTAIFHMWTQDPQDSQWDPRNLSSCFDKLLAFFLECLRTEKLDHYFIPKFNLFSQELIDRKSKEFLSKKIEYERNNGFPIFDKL
Large screens that a line does not name were inactive; ! = repeats disagree. Rule as the data show it, unless noted: active = inhibition above about 40%; inactive = the rest.

CC(=O)[C@@H]1SC(=N)C(C#N)[C@H]1c1cccs1 (stereo partly drawn)	none
Cc1cc(C(F)(F)F)n2nc(C(=O)N(C)Cc3nc(C)no3)cc2n1	none (no result: mcGAS inh)
CCn1cc(C(=O)O)c(=O)c2cc(F)c(N3CCNCC3)cc21	none
Brc1ccsc1/C=C/c1cccs1	none (no result: mcGAS inh)
O=[N+]([O-])c1ccc(Nc2ccc(F)cc2)c([N+](=O)[O-])c1	none
Cc1c(NC(=O)COC(=O)C(C#N)=Cc2ccc(N(C)C)cc2)c(=O)n(-c2ccccc2)n1C	NPYLR7 ag 50
COc1ccc(NC(=O)C2C=CCN2)cc1NC(=O)c1ccco1 (stereo not drawn)	NPYLR7 ag 64.3
O=C(O)CN1C(=O)/C(=C2\SC(=S)NC2=O)c2ccccc21	mcGAS inh 103
COc1cccc(-c2cc(C(=O)N(CCC(=O)NCCC3CCCN3C)CC(C)C)no2)c1 (stereo not drawn)	hcGAS inh active (no result: mcGAS inh)
CN1C(=S)N(c2ccc3c(c2)CCC3)C(=O)/C1=C/c1ccc(N(C)C)cc1	none
Cc1[nH]nc2c1C(C1CC=CCC1)C(C#N)C(=N)O2 (stereo not drawn)	none
Cc1nc2ccccc2nc1CN1CCOc2ccc(C(O)Cc3ccccc3)cc2C1 (stereo not drawn)	none (no result: mcGAS inh)
CCOC(=O)Cc1cc(=O)n2[nH]cc(-c3cccc(Br)c3)c2n1	hcGAS inh 63 (no result: mcGAS inh)
CCCn1c(C(=O)NCCc2ccc(S(N)(=O)=O)cc2)cc2c(=O)n(C)c(=O)n(C)c21	none
COc1ccc(/C=C\C(=O)Nc2cc(=O)n(C)c(=O)n2C)cc1OC	none
O=C(CCl)Nc1cc([N+](=O)[O-])ccc1Nc1ccc(F)cc1	mcGAS inh 57
CC1(C)OC2OC(C(O)c3cc(O)c4c(c3O)C(=O)c3ccccc3C4=O)C(C)(O)C2O1 (stereo not drawn)	NPYLR7 ag 105.8 (no result: mcGAS inh)
Cc1ccc(Nc2nc(NCCN(C)C)nc3nccnc23)c(C)c1	none (no result: mcGAS inh)
CCOCCCN1C(=O)C(=Cc2ccccc2O)NC1=S	NPYLR7 ag 120 (no result: mcGAS inh)
CCN1C(=Cc2ccc3cc(C)ccc3[n+]2CC)Sc2ccccc21	NPYLR7 ag 74 (no result: mcGAS inh)
O=C(CSc1nnc2ccc(-c3cccc([N+](=O)[O-])c3)nn12)Nc1nccs1	none
COCCN=Cc1cc(Br)cc(Br)c1O	hcGAS inh 68
COc1ccc(C(=O)COc2ccc(-c3noc(C(C)C)n3)cc2)cc1	hcGAS inh active (no result: mcGAS inh)
COc1ccc(C(=O)N2CCC3(CC2)CN(C2CCC2)CC3CO)cn1 (stereo not drawn)	hcGAS inh 48 (no result: NPYLR7 ag)
O=C1N=c2ccccc2=C1c1sc(=O)[nH]c1O	mcGAS inh 63
CCSCC(=O)N1CCN(c2nnc(C(F)(F)F)s2)CC1	none (no result: NPYLR7 ag)
Cc1ccc(C(=O)NCC2CCN(C)C2)cc1-n1cccc1 (stereo not drawn)	none (no result: mcGAS inh)
Clc1ccc(Cc2nc(CSCCc3ccccc3)cs2)cc1Cl	none
CCOC(=O)Cc1cc(=O)n2[nH]c(-c3ccc(Br)cc3)cc2n1	none (no result: mcGAS inh)
CCC(CC)C(=O)Nc1c(C)n(C)n(-c2ccccc2)c1=O	none
CCOc1ccccc1NC(=O)Cn1c(=O)c(CNc2ccccc2)cc2cc3c(cc21)OCCO3	none (no result: mcGAS inh)
CCOC(=O)c1c(N)c2c(-c3ccccc3)c(C#N)c(OCC)nc2n1C	none (no result: mcGAS inh)
CCCc1c(C(=O)Nc2ccncc2)[nH]c(C)c1C(=O)OC	none (no result: mcGAS inh)
Cn1c(/C(C#N)=C/c2ccc(N3CCOCC3)o2)nc2ccccc21	NPYLR7 ag 126 (no result: mcGAS inh)
CCCCN1CCC(CCC(=O)c2cc(Cl)c(N)cc2OC)CC1	none (no result: mcGAS inh)
O=C(Nc1ccccc1I)c1c2c(nc3ccccc13)CCCC2	none
COc1ccc([N+](=O)[O-])cc1NC(=O)C1CCCC1	none
COc1ccc(C(=O)N(Cc2ccccc2)C2CCC(NC(=O)C3CCN(C(=O)c4ccccc4Cl)CC3)CC2)cc1 (stereo not drawn)	NPYLR7 ag 45
Cc1[nH]nc2c1C(c1ccc(F)c(Oc3ccccc3)c1)c1c(N)noc1-2 (stereo not drawn)	none
CCn1nc(C)c(CNCc2ccc(C(N)=O)nc2)c1C	none (no result: mcGAS inh)
COCCN(Cc1ccc(C)cc1)CC(O)COCC(C)C (stereo not drawn)	mcGAS inh 90
CCOC(=O)CCC(=O)N1CCN(C(=O)c2cc3ccsc3n2Cc2cccc(F)c2)CC1C (stereo not drawn)	none (no result: NPYLR7 ag)
CCOC(=O)c1ccc2c(c1)nc(SCc1c(F)c(F)c(OC)c(F)c1F)n2Cc1ccco1	none
O=C1C(=Cc2ccccc2O)NC(=S)N1Cc1ccco1	NPYLR7 ag 80
COCCN(Cc1ccc(OC)cc1)CC(O)COC(C)C (stereo not drawn)	none
CCCCc1ccc(-c2ccc(-n3cncc3C(=O)NCc3c(C)cc(Cl)cc3Cl)cc2)cc1	none
O=[N+]([O-])c1cc(S(=O)(=O)C(F)(F)F)ccc1Sc1nnnn1-c1ccccc1	none
C(=Nn1c(-c2ccco2)csc1=NCCc1ccccc1)c1ccco1	none (no result: mcGAS inh)
COCCN(Cc1nc(C(=O)NC(C)CCc2ccccc2)cs1)C(=O)Nc1ccc(C(C)C)cc1 (stereo not drawn)	none
O=C1c2ccccc2C(=O)c2c(O)c(O)cc(O)c21	none
CN(Cc1ccccc1)c1nc(CCN)nc2ccccc12	hcGAS inh 47
CCn1c(O)c(C=Nc2c(C#N)c(C)c(C)n2C2CCCCC2)c(=O)n(CC)c1=S	NPYLR7 ag 69.0
CC(C)N1C(=O)SC(=Cc2ccc(N3CCCCC3)o2)C1=O	none
COc1ccc(/C=C2\Oc3c4c(cc(C)c3C2=O)OCN(C2CC2)C4)cc1OC	none
COc1ccc(C(=O)N(Cc2ccccc2)C2CCC(NC(=O)C3CCN(C(=O)c4ccc(Cl)cc4)CC3)CC2)cc1 (stereo not drawn)	none
CN(C)C(CNc1ncnc2cc(Cl)ccc12)c1ccco1 (stereo not drawn)	none
CC(C)(C)C(=O)NC1(C(F)(F)F)NC(=O)N(c2ccc(F)c(Cl)c2)C1=O (stereo not drawn)	none (no result: mcGAS inh)
O=C1NC(=S)SC1=Cc1ccccc1Cl	hcGAS inh 56 (no result: mcGAS inh)
NC(=O)C1CCN(C(=O)CCc2ccsc2)CC1	none (no result: mcGAS inh)
Cc1ccc(C)c(OCC(O)Cn2cnc3sccc3c2=O)c1 (stereo not drawn)	none (no result: mcGAS inh)
CSc1nnc2c(n1)OC(c1cc(Br)c(OC(=O)c3ccc([N+](=O)[O-])cc3)c(Br)c1)Nc1ccccc1-2 (stereo not drawn)	mcGAS inh 42
C#CCOCC(O)CN(Cc1ccccc1C)C1CC1 (stereo not drawn)	none
CC(C)(C)c1cnc(CSc2cnc(NC(=O)C3CCNCC3)s2)o1	NPYLR7 ag 60.1
COC(=O)c1ccc(COC(CN2CCN(C(=O)c3ccc(Cl)cc3)CC2)c2ccc(Cl)cc2)cc1 (stereo not drawn)	none (no result: NPYLR7 ag)
CCC(NC(=O)Cc1ccon1)c1ccccc1Br (stereo not drawn)	none
O=C(c1cc(COc2ccccc2F)[nH]n1)N1CC(n2cccn2)C1	none
COc1ccccc1C=C1SC(=S)N(Cc2ccco2)C1=O	none (no result: mcGAS inh)
Oc1cccc2ccc(Nc3ccccn3)nc12	hcGAS inh 57
CC1CCCCC1OCCNC(=O)C1(c2ccc(F)cc2)CCC1 (stereo not drawn)	NPYLR7 ag 55 (no result: mcGAS inh)
